Bioassay records deposited in PubChem by National Center for Advancing Translational Sciences (NCATS).
The full list was thinned out, with hits kept by preference.
AmpC inh detg: inhibitors of E. coli AmpC beta-lactamase with detergent; AmpC hydrolysis of nitrocefin, absorbance 480 nm, 0.01% Triton; hit rate 0.041% among 370,000; AID 485294; Potency, µM (titrated, usually from 114 µM), hits mostly inhibitors; note: nearly all actives have a fitted effect of over 25% in size
Target sequence (P00811 whole entry, looked up): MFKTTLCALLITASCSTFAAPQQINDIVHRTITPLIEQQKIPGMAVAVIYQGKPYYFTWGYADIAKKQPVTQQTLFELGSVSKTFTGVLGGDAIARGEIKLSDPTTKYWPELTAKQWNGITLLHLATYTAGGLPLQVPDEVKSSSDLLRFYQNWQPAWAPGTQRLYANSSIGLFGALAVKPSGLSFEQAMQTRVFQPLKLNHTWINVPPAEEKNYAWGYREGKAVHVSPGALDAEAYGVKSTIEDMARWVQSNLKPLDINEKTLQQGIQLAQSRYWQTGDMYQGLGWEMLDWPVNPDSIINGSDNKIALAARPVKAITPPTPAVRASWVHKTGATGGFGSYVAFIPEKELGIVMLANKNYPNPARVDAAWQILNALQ
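20 mM phosphate pH 7.0 + 0.01% (detergent screen) or 0.0001% Triton X-100; 5.3 nM AmpC reagent; cpd preinc 15 min RT; nitrocefin (800 uM stock) to start; A480 q20 s × 4 min; Activity was normalised to no-enzyme and no-compound control wells.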
Shiga inhibitor: inhibitors of Shiga toxin in Vero cells; Vero cells, Shiga toxin protein synthesis inhibition reporter; inhibition, % at 38.7 µM; hit rate 9.2% among 290,000; AID 2315; in the data active = inhibition mostly above about 28%, no sharp cut-off; inactive = mostly below about 43%
AMA1 RON2 block: inhibitors of Plasmodium falciparum AMA1-RON2 interaction | AlphaScreen AMA1-biotinylated RON2 peptide binding | Potency, µM (top dose mostly 58.2 µM), actives largely listed as inhibitors | hit rate 0.2% among 360,000 | AID 720542; note: nearly all actives have a fitted effect of over 45% in size
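AMA1 (3D7) with his tag at 25 nM final met compounds first, then biotinylated RON2 peptide at 25 nM; detection used donor plus acceptor beads, 10 µg/mL apiece, read by AlphaScreen after 30 min at room temperature.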
Cycloheximide cs: counter-screen for Shiga toxin inhibitors: cycloheximide protein synthesis inhibition | cell reporter, cycloheximide protein synthesis inhibition counterscreen | max response, % | hit rate 12% among 300,000 | AID 2314; in the data active = max response mostly above about 13%, no sharp cut-off; inactive = mostly below about 14%; note: read at 38.3 µM for the half of the compounds with a filed dose
AmpC no deterg: AmpC beta-lactamase inhibition without detergent | P00811 | AmpC nitrocefin hydrolysis, absorbance 480 nm, 0.0001% Triton | Potency, µM (top dose mostly 57.1 µM), most hits filed as inhibitors | hit rate 0.52% among 330,000 | AID 485341; note: nearly all actives have a fitted effect of over 20% in size
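AmpC (5.3 nM in the dispensed reagent) in 20 mM phosphate pH 7.0 with 0.01% (detergent screen) or 0.0001% Triton X-100 was preincubated with compounds for 15 min at room temperature. Nitrocefin was then added from an 800 uM solution, and hydrolysis was followed at 480 nm.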
SARS PLpro yeast: blocks SARS-CoV papain-like protease in a yeast assay; S. cerevisiae expressing SARS-CoV PLpro, growth rescue; Potency, µM (top dose mostly 32.9 µM), hits mostly activators; hit rate 0.19% among 330,000; AID 485353; calls by dose curve; note: nearly all actives have a fitted effect of over 55% in size
A number is an active result; . = inactive; ? = inconclusive; / = not tested or not shown; [ ] = dose if it differs, or a comment. Unless noted, calls come from the whole dose curve; as a rule, active = well fitted curve in the direction sought with a large enough effect; inconclusive = small, poorly fitted or top-dose-only effect, or another doubt; inactive = no such curve, though single readings can be large; an effect the other way counts as inactive or inconclusive.

SMILES	AmpC inh detg	Shiga inhibitor	AMA1 RON2 block	Cycloheximide cs	AmpC no deterg	SARS PLpro yeast
Cc1cccc(N/C=C/C(=O)c2cccs2)c1C	.	74	.	49	.	.
Cc1ccc(NC(=O)Nc2ccc3c(c2)OCO3)c(Br)c1	.	.	.	43.4	.	.
CN(C)c1ccc(C(=O)OCC(=O)NCCCc2ccccc2)cc1	.	.	.	.	.	.
COc1cc2ccccc2cc1C(=O)Nc1cc(C)ccn1	.	104	.	42	.	.
NNC(=O)COc1ccccc1[N+](=O)[O-]	.	.	.	25	.	.
Cc1ccc2c(c1)C(=O)C1(O)CCN(c3ccccc3)C1=N2 (stereo not given)	/	.	/	36	/	/
COc1ccc(NC(=O)C2CC(c3cccc(Br)c3)=NO2)cc1OC (stereo not given)	.	/	.	.	.	.
CCCCNC(=O)c1cc2cccc([N+](=O)[O-])c2[nH]1	.	.	.	22	.	.
Cc1cccc(NS(=O)(=O)c2cc([N+](=O)[O-])ccc2C)n1	.	.	.	.	.	.
c1coc(C2Nc3ccccc3-c3nc4ccccc4n32)c1 (stereo not given)	.	62.8	.	31.0	35.5µM	.
CCC1CCCCN1C(=O)CSc1nnc(-c2cccs2)o1 (stereo not given)	.	89	.	29	.	.
CCc1sc(C(=O)NCc2ccco2)cc1C	.	63.7	.	.	.	.
NC(=O)CSc1nnc(-c2ccc3c(c2)OCO3)o1	.	75	.	28	.	.
Cc1ccc(-n2ncc3c(N4CCCC4)ncnc32)c(C)c1	.	.	.	.	.	.
CC(Oc1ccccc1F)C(=O)/C=C/N(C)C (stereo not given)	.	.	.	.	.	.
CCCn1c(C)cc(C(=O)COc2ccc(C)nc2[N+](=O)[O-])c1C	.	85	.[11.6 µM]	15	.	.
S=C(NCCc1ccccc1)NCC(c1ccco1)N1CCCCC1 (stereo not given)	.	.	.	15	.[2.29 µM]	.
COc1ccc(C(=O)NNC(=O)c2snnc2C)cc1	.	42.1	.	.	.	.
Cc1ccc(F)c(S(=O)(=O)NC(=O)C2(C)CCN2C(=O)Cc2ccc(C(C)(C)C)cc2)c1 (stereo not given)	/	/	.	/	/	/
COc1ccc(NC(=O)N2CCCC(CCC(=O)N(C)CCc3ccccn3)C2)cc1 (stereo not given)	.	91	.	30	.	.
O=C(C[n+]1ccccc1)c1ccc(-c2ccccc2)cc1	.	.	.	.	.	.
COc1ccc(Cl)cc1NC(=O)Cn1nnc(C(=O)NCc2ccc3c(c2)OCO3)c1N	?	.	.	.	.	.
Cc1[nH]c2ccccc2c1C(c1ccncc1)N1CCC(C)CC1 (stereo not given)	.	.	.	.	.	.
Cc1ccc2[nH]c(=O)c(Cc3ccccc3)c(O)c2c1	.	.	.	.	.	.
Cc1ccc(C)c(N=Nc2ccc(O)c3ncccc23)c1	.	151.0	.	42.9	.	?
SMILES	AmpC inh detg	Shiga inhibitor	AMA1 RON2 block	Cycloheximide cs	AmpC no deterg	SARS PLpro yeast
CN1CCN(NC(=O)c2cc(-c3cccc(Cl)c3)nc3ccccc23)CC1	.	.	.	.	.	.
Cc1ccc2c(CSc3nnc(N)s3)cc(=O)oc2c1	.	60	.	32	.	.
COc1cccc(NC(=O)c2ccc3nsnc3c2)c1	.	77.8	.	28.3	.	.
CC(C)CN(C(=O)CSc1nnc(-c2cccs2)n1C1CC1)C1CCS(=O)(=O)C1 (stereo not given)	/	/	.	/	/	/
CCOCCN1CCN(c2c(C)c(C)nc3cc(-c4cc(OC)cc(OC)c4)nn23)CC1	.	.	.	.	.	.
O=C(Cc1cccs1)N1CCN(c2nc(-c3ccc(Cl)cc3)cs2)CC1	.	.	.	.	.	.
Cc1ccc(S(=O)(=O)N2CCN(C(=O)CN3C(=O)NC4(CCCCC4)C3=O)CC2)c(C)c1	.	/	.	/	.	.
COc1ccc(NC(=S)NC(=O)/C=C/c2ccco2)c(OC)c1	?	/	.	.	.	.
Cc1ccsc1/C=N/NC(=O)c1cccnc1	.	.	.	9.9	.	.
COc1cc(OC)cc(C(=O)NCC(=O)Nc2ccc(-c3ccccc3)cc2)c1	.	62.7	.	20.0	.	.
Cc1ccc(-c2cc(C(=O)NCCN3CCOCC3)no2)cc1	.	25	.	15	.	.
CC(=O)NN1C(=O)/C(=C2/Sc3ccccc3N2C)SC1=S	.	.	.	.	.	.
CC(=O)Nc1cccc(OCC(=O)Nc2sccc2C(N)=O)c1	.	69.5	.	48.8	.	.
CC(C)(C)n1cnc2cc(NC(=O)c3ccccc3)ccc21	.	93	.	34	.	.
COc1ccc(C(=O)CSc2cc(C)[nH]c(=O)n2)cc1	.	64.1	.	40.2	.	.
Cn1c(SCC(=O)CC(=O)Nc2ccccc2)nnc1-c1ccc(O)cc1	.	.	.	.	.	.
Cc1cc(Nc2ccc(Br)cc2)nc(-c2ccccc2O)n1	.	.	.	.	.	.
COCCN(Cc1ccco1)C(=O)c1cc2c(=O)[nH]c3ccc(C)cc3c2s1	.	/	/	/	/	/
O=C(NCCc1ccccn1)c1cc2ccccc2o1	.	83.7	.	48.6	.	.
CCN(CC)S(=O)(=O)c1cc(C(=O)OCC(=O)NC2CCCc3ccccc32)ccc1C (stereo not given)	.	.	.	.	.	.
Cc1nc2oc3ccccc3c(=O)c2cc1C(=O)O	.	.	.	.	.	.
COc1ccc(C2CC(=O)c3cnc4c(-c5ccccc5)c(C)nn4c3C2)cc1OC (stereo not given)	.	/	/	/	/	/
CC(C)(C)NC(=O)CN(C(=O)C1CSC(=O)C1)c1ccc2c(c1)OCCO2 (stereo not given)	.	34	.	36	.	.
Cc1ccccc1N1CC(C(=O)Nc2nnc(SCCN3CCOCC3)s2)CC1=O (stereo not given)	.	.	.	.	.	.
Cc1ccc(S(=O)(=O)Nc2ccc(O)c(Sc3ncn[nH]3)c2)cc1	.	.	.	.	.	.
SMILES	AmpC inh detg	Shiga inhibitor	AMA1 RON2 block	Cycloheximide cs	AmpC no deterg	SARS PLpro yeast
CCCS(=O)(=O)N1CCC(C(=O)NCCCOC)CC1	.	.	.	.	.	.
Cc1sc(NC(=O)C2CSC3(C)CCC(=O)N23)nc1-c1ccccc1 (stereo not given)	.	/	.	/	.	.
COc1ccc(NC(=O)CSc2nnc(-c3cccc(O)c3)o2)cc1	.	.	.	.	.	.
CCOC(=O)c1ccc(NC(=O)CSc2nc(SC)ns2)cc1	.	60	.	48	/	/
Fc1cccc(NC(=S)N2CCc3ccccc32)c1	.	.	.	.	.	.
O=C(/C=C/c1ccc(O)c(O)c1)OC(Cc1ccc(O)c(O)c1)C(=O)O (stereo not given)	?	.	.	.	.	.
CC(=O)Nc1ccc2oc(-c3ccccc3Br)nc2c1	.	93	.	71	.	.
COc1ccc(CNS(=O)(=O)c2cc3c(cc2C)n(C)c(=O)c(=O)n3C)cc1	.	/	/	/	/	/
COc1cccc(NC(=O)c2ccc(-n3cccn3)nc2)c1	.	26.0	.	40.2	.	.
CCc1ccc(N2C(=O)Cc3c2nc(N)c(C#N)c3N)cc1	.	114	.	23	.	.
